# POLK inh: blocks human DNA polymerase kappa activity; purified Pol kappa, fluorescent DNA synthesis assay, 10 min; Potency, µM (highest dose often 107 µM), for inactives: at the highest dose activity, negative = inhibition, hits mostly inhibitors; actives 0.53% (n = 400,000); AID 588579; also: % is scaled to controls: 0 for no effect and ±100 for the full control effect
#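 Readout: fluorescence, taken kinetically at 0 and 10 min. Conditions: 10 nM Pol kappa, 15 min RT compound preincubation, 50 nM substrate final. Controls: enzyme-free buffer wells.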
# Tb PGK inh: inhibitors of T. brucei phosphoglycerate kinase; P07378; PGK/GAPDH coupled, Kinase-Glo luminescence, 60 min; Potency, µM (top dose mostly 57.5 µM), for inactives: top-dose activity change, negative = inhibition, usual class: inhibitors; actives 0.043% (n = 380,000); AID 602233; also: % is scaled to controls: 0 for no effect and ±100 for the full control effect; nearly all actives have a fitted effect of over 60% in size
# Target sequence (P07378 whole entry, looked up): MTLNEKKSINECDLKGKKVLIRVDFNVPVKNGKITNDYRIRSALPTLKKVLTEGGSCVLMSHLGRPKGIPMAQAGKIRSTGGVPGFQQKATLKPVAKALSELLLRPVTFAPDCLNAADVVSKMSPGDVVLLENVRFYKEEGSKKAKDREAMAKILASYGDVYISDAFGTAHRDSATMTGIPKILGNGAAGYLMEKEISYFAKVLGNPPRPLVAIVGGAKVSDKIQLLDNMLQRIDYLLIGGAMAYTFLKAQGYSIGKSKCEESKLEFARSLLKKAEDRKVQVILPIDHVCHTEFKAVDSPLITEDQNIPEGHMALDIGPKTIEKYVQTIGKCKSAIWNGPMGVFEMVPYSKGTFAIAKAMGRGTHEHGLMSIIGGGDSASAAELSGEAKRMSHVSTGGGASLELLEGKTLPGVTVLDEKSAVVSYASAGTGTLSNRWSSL
#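 Luminescent ATP detection (Kinase-Glo Plus) follows a 60-minute room-temperature incubation, with wells lacking PGK as controls. Buffer: 100 mM TEA (pH 7.6), 5 mM MgCl2, 0.01% Tween-20. Coupling enzyme GAPDH (100 nM final) supplies unstable 1,3-BPG in-well.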
# Pol eta inh: inhibitors of human DNA polymerase eta; Q9Y253; recombinant Pol eta, fluorescent DNA replication assay; Potency, µM (series often up to 114 µM), inactives show top-dose activity change, negative = inhibition, most hits filed as inhibitors; actives 1.2% (n = 390,000); AID 588591; also: % is scaled to controls: 0 for no effect and ±100 for the full control effect
#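 Pol eta at 10 nM preincubated with compounds 15 min at room temperature; reaction started with fluorescent substrate (50 nM final) and read kinetically at 0 and 10 min.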
# POLB inh: inhibitors of human DNA polymerase beta | actives 1.3% (n = 340,000) | Pol beta primer extension/strand displacement, fluorescence kinetic | AID 485314 | Potency, µM (top dose mostly 114 µM), without a hit: at the highest dose activity change, negative = inhibition, usual class: inhibitors; also: % is scaled to controls: 0 for no effect and ±100 for the full control effect
#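 Human Pol beta at 10 nM; strand-displacement substrate 50 nM final. Compound exposure 15 min at room temperature before start, reaction 10 min at room temperature.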
# FEN1 inh: human FEN1 inhibition. P39748. Recombinant FEN1 flap cleavage, fluorescence, 15 min. Potency, µM (highest dose often 114 µM), inactives show top-dose activity change, negative = inhibition, usual class: inhibitors. actives 0.35% (n = 390,000); also: % is scaled to controls: 0 for no effect and ±100 for the full control effect; nearly all actives have a fitted effect of over 65% in size
#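 Potency values derive from four-parameter Hill fits of normalized qHTS data. The reaction used 10 nM FEN1 preincubated 15 min at room temperature with compound, then 50 nM DNA substrate, read at 0 and 15 min.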
# Pol iota inh: blocks human DNA polymerase iota activity; Q9UNA4; Pol iota fluorescent replication assay, 10 min; Potency, µM (series often up to 115 µM), for the others: at the highest dose activity, negative = inhibition, hits mostly inhibitors; actives 1% (n = 390,000)
#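 Pol iota at 10 nM preincubated 15 min with compounds at room temperature; reaction started with fluorescent substrate, 50 nM final. Fluorescence read kinetically at 0 and 10 min; buffer-only wells as negative control.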
# Numbers without * were called inactive; i = inactive; ? = inconclusive; nt = no result given; ! = a repeat was not active; [ ] = another dose, or the depositor's remark. Most compounds without a hit are left out; they make up all but 2.4% or so of the library. Calls follow the shape of the dose curve; as a rule, active = well fitted curve in the direction sought with a large enough effect; inconclusive = small, poorly fitted or top-dose-only effect, or another doubt; inactive = no such curve, though single readings can be large; an effect the other way counts as inactive or inconclusive. Potency is read from the fitted curve at half-maximal effect.
SMILES,POLK inh,Tb PGK inh,Pol eta inh,POLB inh,FEN1 inh,Pol iota inh
COc1ccccc1C(=O)Nc1ccc(-c2cc(C(F)(F)F)nn2-c2ccccc2)cc1,-18%,0%,-19%,-14%,0%,2%
Cc1cc(N)n(-c2ccc(C)c(C)c2)n1,-9%,-9%,-3%,3%,13%,-2%
CCCCOc1ccc(CC(=O)N(C)OC)cc1,-7%,nt,nt,nt,0%,44%
COc1ccc(NC(=O)Cn2nnc(C(=O)NCCc3ccccc3)c2N)cc1,-34%,8%,-26%,25µM*,14%,35µM*
O=C(N/N=C/C=C/c1ccco1)C(O)c1ccccc1 (configuration not stated),?,nt,50µM*,nt,-12%,13µM*
Cc1ccc(NC(=O)CN2C(=O)S/C(=C\c3ccc(C(=O)O)cc3)C2=O)cc1,-3%,-1%,7%,39%,26%,-5%
COc1cc(C(=O)NCC(c2ccco2)S(=O)(=O)c2cccs2)cc(OC)c1OC (configuration not stated),-5%[60.1 µM],-2%,-5%,2%,7%,16%
COc1ccc(CN2CCn3ncc(C(=O)Nc4ccccc4)c3C2=O)cc1,-5%,5%,-6%,2%,-9%,11%
COc1cc(C=C2C(=O)c3ccccc3C2=O)cc(OC)c1OC,-11%,15%,-2%,0%,14%,89µM*
CCC(=O)Nc1ccc(C(=O)NNC(=O)C(c2ccccc2)c2ccccc2)cc1,-25%,-13%,?,45µM*,9%,-63%
Cc1ccc(Oc2nc3c(c(=O)n(Cc4ccccc4)c(=O)n3C)n2C)cc1C,-12%,-9%,-28%,-21%,7%,-11%
O=C(O)c1ccccc1NS(=O)(=O)c1ccc2c3c(cccc13)C(=O)N2,-9%,-4%,3%,0%,-10%,?
CCOC(=O)c1ccc(N2CCN(c3cc(C)ccc3C)CC2)c(NC(=O)Nc2ccc(Cl)cc2)c1,-10%[60.1 µM],9%,-7%,1%,15%,32%
O=C(CCN1CCN(c2ccccc2)CC1)N/N=C/c1ccc(O)c(O)c1O,3.5µM*,-22%,22µM*,2.8µM*,28µM*,1.3µM*
CCCNC(=O)CSc1nc2ccccc2nc1Cc1ccc(Cl)cc1,-4%[60.1 µM],i,-6%,13%,16%,0%
COc1ccc(C)cc1NC(=O)NNC(=O)c1cc2ccccc2cc1O,-13%,-9%,-1%,79µM*,-11%,-26%
C=C(C)C(=O)Nc1cccc(C2=NOC3(C2)C[C@@H](C(N)=O)N(C(=O)c2ccc(Cl)cc2)C3)c1 (some centres not stated),35µM*,2.2µM*,4.5µM*,8.9µM*,?,35µM*
O=C(O)c1cccc(NC2=C(Cl)C(=O)c3ccccc3C2=O)c1,-88%,-12%,79µM*,-8%,-12%,?
O=c1[nH]c2c(-c3nc(-c4ccc(F)cc4)cs3)c(O)cn2c2ccc(Br)cc12,-44%,nt,nt,nt,-15%,?
COc1ccc(CN2CCSc3sccc3C2=O)cc1,-7%,nt,-2%,79µM*,19%,-16%
COc1cccc(-c2nc(NC3CCNCC3)c3ccccc3n2)c1,-8%[60.1 µM],nt,nt,nt,nt,nt
COc1ccc2c(c1)C=C/C2=C/c1ccc(N(C)C)cc1,-17%,nt,nt,nt,-4%,27%
O=C(N/N=C/c1ccc(OCc2ccccc2)cc1)c1ccncc1,1%,nt,-7%,9%,-4%,-22%
CC(=O)N1CCc2cc(Br)cc(S(=O)(=O)N3CCC(C(=O)Nc4ccc(C(C)C)cc4)CC3)c21,?,-12%,-11%,0%,89µM*,35µM*
COc1ccc(NC(=O)Cn2c(=O)n(-c3cccc(C(F)(F)F)c3)c(=O)c3sccc32)cc1,-4%,9%,-5%,0%,21%,11%
SMILES,POLK inh,Tb PGK inh,Pol eta inh,POLB inh,FEN1 inh,Pol iota inh
O=c1cnc2cncnc2n1Cc1ccc(F)cc1,2%[60.1 µM],nt,nt,nt,nt,nt
Cc1ccc2oc(-c3cc(NC(=O)c4ncn[nH]4)ccc3O)nc2c1,-8%,-17%,45µM*,?,-33%,34%
Cc1nn(CC(=O)N2CCN(c3ccccc3)CC2)c(=O)c2cc3cc(F)ccc3n12,2%,-2%,-22%,4%,-6%,9%
Cc1ccc(NC(=O)C2CCCN2S(=O)(=O)c2ccc3nc(-c4ccccc4)[nH]c3c2)cc1F (configuration not stated),?,-9%,79µM*,?,-8%,?
Cc1ccc(C(=O)OCc2nnc(-c3ccccc3)o2)s1,3%,-9%,-8%,nt,-3%,51%
Cc1nnc(Sc2cc(NCCCO)c([N+](=O)[O-])c3nonc23)s1,-20%,-5%,79µM*,-17%,45µM*,13µM*
Cc1ccc(Nc2c3c(nc4nncn24)CCC3)c(C)c1,-9%,3%,-6%,3%,4%,24%
Cc1cc(NC(=O)CSc2nnc(Nc3ccccc3C)s2)no1,5%,-7%,-22%,0%,8%,-5%
COc1ccc(C(CCN2CCCCC2)c2c(OC)cc(OC)c3c(-c4ccccc4)cc(=O)oc23)cc1 (configuration not stated),5%,10%,-6%,-23%,-22%,-17%
COc1ccccc1-c1ccc(/C=C2/C=C(CC(C)C)OC2=O)o1,-13%,-9%,-23%,25µM*,-21%,?
COc1ccc(-c2cc(C(=O)NN)n(-c3ccccc3)n2)cc1,-20%,0%,-10%,7%,-1%,8%
Cc1ccccc1Cc1c(C)nc2c(C(=O)NCc3ccco3)cnn2c1C,-16%,-11%,?,45µM*,-18%,?
COc1ccc(S(=O)(=O)/N=C2/NC(=O)/C(=C/c3ccco3)S2)cc1,-10%,-8%,18µM*,32µM*,-8%,?
COc1cccc(/C=N/NC(=O)c2cc(-c3cccn3C)n[nH]2)c1,?,i,?,35µM*,4%,?
CC(C)CN(CC(C)C)C1=N/C(=C\c2ccco2)C(=O)N1c1ccccc1,-39%,0%,-11%,28µM*,-8%,?
CC(NC(=O)/C(C#N)=C/c1ccc(Cl)c([N+](=O)[O-])c1)c1ccccc1 (configuration not stated),-12%,nt,-20%,-1%,-20%,-8%
CC(=O)Nc1ccc(NC2=C/C(=N/S(=O)(=O)c3cccs3)c3ccccc3C2=O)cc1,-11%,-17%,?,?,-13%,14µM*

# Assay outcomes deposited in PubChem by National Center for Advancing Translational Sciences (NCATS).
